Where “and” joins values, the source holds several entries; their conditions need not be identical. Equal entries are not always repeated. Inconclusive results are not listed. Calls of active or inactive are those of the source. How the source made its calls, unless noted: active means hit-call score of the fitted dose curve at least 0.9, where 1 is the maximum; inactive means score below 0.9.

For 8 molecules, outcome and AC50 results are on record in PubChem BioAssay (EPA / NIEHS).

A short description of assay [1]: ATG_NRF2_ARE_CIS: Attagene CIS-FACTORIAL HepG2 Assay for human Nuclear Factor Erythroid 2 Related Factor 2 (NFR2) response to Antioxidant Response Elements (ARE) (AID 2282992).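 On AC50: reporter mRNA level measured by RT-PCR and capillary electrophoresis fluorescence.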 Conditions: HepG2 Attagene ARE/NRF2 reporter, transcription factor activity; actives raise or lower the signal. In a few lines:
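Fluorescence intensity of reporter-specific cDNA fragments, separated by capillary electrophoresis, reflects mRNA induction in transfected HepG2 cells at 24 h. Activity is fitted bidirectionally, DMSO serving as baseline.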

A short description of assay [2]: ATG_Oct_MLP_CIS: Attagene CIS-FACTORIAL HepG2 Assay for human Octamer-Binding Transcription Factor (Oct) (AID 2282993). Conditions: HepG2 Attagene cis-factorial Oct reporter, mRNA; actives raise or lower the signal. In a few lines:
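Transient MRTU transfection of HepG2 → 24 h compound treatment → RNA isolation, reverse transcription, PCR → 6-FAM primer extension, HpaI digest → capillary electrophoresis. Activity fitted both directions against DMSO.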

Assay [3] deals with Cellular tumor antigen p53 (Homo sapiens) (UniProt P04637). Briefly: ATG_p53_CIS: Attagene CIS-FACTORIAL HepG2 Assay for human p53 Transcription Factor (AID 2282994). The settings on record: HepG2 p53 cis-element reporter, Attagene mRNA; actives raise or lower the signal. In a few lines:
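Transiently transfected HepG2 (multiple cis reporter transcription units); exposure 24 h; reporter RNA via RT-PCR, 6-FAM extension, 2 h HpaI digest at 37 C, CE detection; DMSO baseline.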

A short description of assay [4]: BSK_3C_TissueFactor: BioMAP Diversity Plus: 3C Assay for Tissue Factor Biomarker Activity (AID 2282997). Conditions: BioMAP 3C HUVEC, tissue factor biomarker readout; actives raise or lower the signal. The essentials: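 Cells used were primary human umbilical vein endothelial cells. They were dosed with chemical, and after 24 h Tissue Factor was quantified by ELISA. Curves were fitted bidirectionally with DMSO as baseline.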

Assay [5] is described as follows: BSK_3C_uPAR: BioMAP Diversity Plus: 3C Assay for Urokinase-type plasminogen activator receptor (uPAR) Biomarker Activity (AID 2282998). The settings on record: BioMAP 3C HUVEC, uPAR biomarker ELISA; actives raise or lower the signal. The essentials:
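ELISA readout of uPAR on human vascular endothelium (umbilical vein primary cells), taken 24 h after chemical dosing. Increases and decreases are both fitted relative to DMSO vehicle.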
A general note: ELISA stands for enzyme-linked immunosorbent assay.

Assay [6] can be described thus: BSK_3C_VCAM1: BioMAP Diversity Plus: 3C Assay for Vascular cell adhesion molecule 1 (VCAM1) Biomarker Activity (AID 2282999). Conditions: BioMAP 3C HUVEC, VCAM1 ELISA, cytokine-stimulated; actives raise or lower the signal. In a few lines: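 Activity fitted in both directions relative to DMSO, with ELISA measurement of the surface marker on primary HUVEC (3C) at 24 h post-treatment; parallel SRB staining (0.1% SRB, TCA-fixed, 560 nm) flagged overt cytotoxicity.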

The nature of assay [7]: BSK_4H_Eotaxin3: BioMAP Diversity Plus: 4H Assay for Eotaxin 3 Biomarker Activity (AID 2283000).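 On outcome: CCL26 protein level quantified by ELISA in parallel with SRB cytotoxicity check.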 Conditions: primary human endothelial cells (HUVEC); actives raise or lower the signal. In a few lines:
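Endothelial primary cells (human umbilical vein) exposed to compound for 24 h. ELISA detection of Eotaxin-3.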

Assay [8] addresses human Peroxisome Proliferator-activated Receptor alpha (PPARa), PPARA (gene 5465) (UniProt Q07869). Briefly: ATG_PPARa_TRANS: Attagene TRANS-FACTORIAL HepG2 Assay for human Peroxisome Proliferator-activated Receptor alpha (PPARa) (AID 2283001; active means hit-call score of the fitted dose curve at least 0.9, where 1 is the maximum;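 on AC50: potency for gain of reporter signal over DMSO so agonist or activator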). The essentials:
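Transfected HepG2 cells treated with test chemical for 24 h. RNA isolated, reverse-transcribed with oligo(dT), PCR-amplified, FAM-labelled and HpaI-digested. Fragments sized by capillary electrophoresis; gain-of-signal fit relative to DMSO.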

Read-out in assay [9]: Intercellular Adhesion Molecule 1 (ICAM1), ICAM1 (gene 3383)
In words: BSK_3C_ICAM1: BioMAP Diversity Plus: 3C Assay for Intercellular Adhesion Molecule 1 (ICAM1) Biomarker Activity (AID 2283003). Conditions: primary human endothelial cells (HUVEC); actives raise or lower the signal. The essentials: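 Using DMSO as baseline, bidirectional curve fitting was applied to ICAM-1 ELISA signals from HUVEC in the 3C system, measured 24 h after compound addition.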

Assay [10] concerns the target human Retinoic Acid Receptor beta (RARb), RARB (gene 5915) (UniProt P10826). Briefly: ATG_RARb_TRANS: Attagene TRANS-FACTORIAL HepG2 Assay for human Retinoic Acid Receptor beta (AID 2283004; active means hit-call score of the fitted dose curve at least 0.9, where 1 is the maximum). The essentials:
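HepG2, transient MRTU transfection, NR–Gal4 chimera, 24 h treatment; RT-PCR plus CE fluorescence detection of reporter mRNA; gain of signal vs DMSO.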

The target in assay [11] is Retinoic acid receptor alpha (Homo sapiens) (UniProt P10276). Briefly: ATG_RARa_TRANS: Attagene TRANS-FACTORIAL HepG2 Assay for human Retinoic Acid Receptor alpha (RARa) (AID 2283005; active means hit-call score of the fitted dose curve at least 0.9, where 1 is the maximum;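 on AC50: potency for increased reporter signal meaning RARa activation over DMSO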). The essentials:
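Reporter transcripts, measured by RT-PCR with fluorescent labeling and capillary electrophoresis after 24 h dosing, reflect activity of an exogenous human RARa–GAL4 fusion in transiently transfected HepG2. Fitted for increase relative to DMSO.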

A short description of assay [12]: BSK_3C_Proliferation: Cell Proliferation Assessment in the BioMAP Diversity Plus: 3C Assay (AID 2283006).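 On AC50: potency may reflect either rise or fall in cell number versus DMSO.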 The settings on record: primary human endothelial cells (HUVEC). The essentials: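 Measured here: sulforhodamine B (0.1%) staining of TCA-fixed sub-confluent umbilical vein endothelial cultures 48 h post-dosing, absorbance 560 nm. DMSO served as negative control and baseline; both signal gain and loss were modelled.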

For assay [13], the target named is Peroxisome proliferator-activated receptor gamma (Homo sapiens) (UniProt P37231). Briefly: ATG_PPARg_TRANS: Attagene TRANS-FACTORIAL HepG2 Assay for human Peroxisome Proliferator-activated Receptor-gamma (PPARg) (AID 2283007; active means hit-call score of the fitted dose curve at least 0.9, where 1 is the maximum). The essentials:
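A TRANS-format multiplexed reporter assay measures activity of an exogenous chimeric NR-Gal4 protein in HepG2 cells. After 24 h of chemical exposure, reporter transcripts are amplified, fluorescently labelled and sized by capillary electrophoresis, with gain of signal scored against DMSO.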

Assay [14] concerns the target human Retinoic Acid Receptor gamma (RARg), RARG (gene 5916) (UniProt P13631). Briefly: ATG_RARg_TRANS: Attagene TRANS-FACTORIAL HepG2 Assay for human Retinoic Acid Receptor gamma (RARg) (AID 2283009; active means hit-call score of the fitted dose curve at least 0.9, where 1 is the maximum;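 on AC50: AC50 is for reporter induction above DMSO meaning RARg activation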). In a few lines:
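Gain-of-signal relative to DMSO is reported from fluorescent capillary electrophoresis of RT-PCR reporter products. These came from HepG2 cells expressing transfected RARg-GAL4 chimeras with UAS reporters, harvested 24 h after dosing.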

Assay [15] has as its target human RAR-related Orphan Receptor gamma (RORg), RORC (gene 6097) (UniProt P51449). In words: ATG_RORg_TRANS: Attagene TRANS-FACTORIAL HepG2 Assay for human RAR-related Orphan Receptor gamma (RORg) (AID 2283011; active means hit-call score of the fitted dose curve at least 0.9, where 1 is the maximum). In a few lines: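 Activity is scored as increase in GAL4-UAS reporter mRNA over DMSO, detected by fluorescent RT-PCR and capillary electrophoresis in HepG2 cells transiently expressing a RORg-Gal4 chimera, 24 h after dosing.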

For assay [16], the target named is Retinoic acid receptor RXR-alpha (Homo sapiens) (UniProt P19793). Briefly: ATG_RXRa_TRANS: Attagene TRANS-FACTORIAL HepG2 Assay for human Retinoid X Receptor alpha (RXRa) (AID 2283012; active means hit-call score of the fitted dose curve at least 0.9, where 1 is the maximum). In a few lines:
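Chimeric NR-GAL4 trans-activation in HepG2, 24 h treatment; reporter transcripts quantified by fluorescence on capillary electrophoresis, analysed for upward change from DMSO.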

A short description of assay [17]: ATG_NF_kB_CIS: Attagene CIS-FACTORIAL HepG2 Assay for human Nuclear Factor Kappa B (NF-kB) (AID 2282991). The settings on record: HepG2 Attagene cis-factorial NF-kB reporter mRNA; actives raise or lower the signal. The essentials: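 Endogenous transcription factor activity in HepG2 was captured via cis-regulated reporter constructs; after 24 h dosing, reporter mRNA was reverse-transcribed, amplified, fluorescently labelled and sized by capillary electrophoresis, with activity fitted bidirectionally relative to DMSO.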

For assay [18], the target named is human RAR-related Orphan Receptor beta (RORb), RORB (gene 6096) (UniProt Q92753). In words: ATG_RORb_TRANS: Attagene TRANS-FACTORIAL HepG2 Assay for human RAR-related Orphan Receptor beta (RORb) (AID 2283010; active means hit-call score of the fitted dose curve at least 0.9, where 1 is the maximum). The essentials:
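Multiplexed transcription-factor reporter assay: HepG2 cells transiently carrying NR-Gal4/GAL4-UAS constructs, 24 h treatment, mRNA quantified by RT-PCR plus capillary electrophoresis fluorescence; activity scored as induction over DMSO.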

Assay [19] deals with human Peroxisome Proliferator-activated Receptor delta (PPARd), PPARD (gene 5467) (UniProt Q03181). Briefly: ATG_PPARd_TRANS: Attagene TRANS-FACTORIAL HepG2 Assay for human Peroxisome Proliferator-activated Receptor delta (PPARd) (AID 2283002; active means hit-call score of the fitted dose curve at least 0.9, where 1 is the maximum). The essentials: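 Transient HepG2 transfection (multiple GAL4-UAS RTUs, chimeric receptor-Gal4); 24 h dosing; total RNA → oligo(dT) RT → PCR → 6-FAM primer extension → HpaI cut → CE. Positive direction vs DMSO.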
Chain of human Peroxisome Proliferator-activated Receptor delta (PPARd), PPARD (gene 5467) (Q03181 whole entry, looked up, the tested form may be a part): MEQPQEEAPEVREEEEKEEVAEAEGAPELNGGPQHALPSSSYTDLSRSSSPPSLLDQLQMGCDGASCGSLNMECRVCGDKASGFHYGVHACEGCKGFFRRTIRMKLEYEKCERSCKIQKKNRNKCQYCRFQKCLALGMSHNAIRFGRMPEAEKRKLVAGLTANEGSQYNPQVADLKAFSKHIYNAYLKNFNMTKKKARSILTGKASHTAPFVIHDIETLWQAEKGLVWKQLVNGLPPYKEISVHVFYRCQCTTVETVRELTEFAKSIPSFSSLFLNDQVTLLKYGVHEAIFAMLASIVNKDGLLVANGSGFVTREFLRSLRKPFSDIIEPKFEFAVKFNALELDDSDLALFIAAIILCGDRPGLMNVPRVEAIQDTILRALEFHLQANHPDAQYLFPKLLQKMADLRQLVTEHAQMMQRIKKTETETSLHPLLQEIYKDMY

Chain of human Retinoic Acid Receptor beta (RARb), RARB (gene 5915) (P10826 whole entry, looked up, the tested form may be a part): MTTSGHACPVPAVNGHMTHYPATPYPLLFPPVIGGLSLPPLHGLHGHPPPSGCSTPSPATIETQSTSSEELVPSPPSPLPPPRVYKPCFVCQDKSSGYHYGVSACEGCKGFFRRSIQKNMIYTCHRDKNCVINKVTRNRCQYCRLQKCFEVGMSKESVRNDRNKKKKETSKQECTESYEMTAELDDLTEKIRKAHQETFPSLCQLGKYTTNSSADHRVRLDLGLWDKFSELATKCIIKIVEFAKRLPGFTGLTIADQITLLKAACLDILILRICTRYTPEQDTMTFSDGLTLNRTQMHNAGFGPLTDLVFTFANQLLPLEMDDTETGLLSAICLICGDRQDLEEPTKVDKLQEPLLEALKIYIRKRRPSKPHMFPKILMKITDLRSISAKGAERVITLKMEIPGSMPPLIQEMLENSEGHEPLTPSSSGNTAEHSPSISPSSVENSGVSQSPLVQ
Chain of Retinoic acid receptor alpha (Homo sapiens) (P10276 whole entry, looked up, the tested form may be a part): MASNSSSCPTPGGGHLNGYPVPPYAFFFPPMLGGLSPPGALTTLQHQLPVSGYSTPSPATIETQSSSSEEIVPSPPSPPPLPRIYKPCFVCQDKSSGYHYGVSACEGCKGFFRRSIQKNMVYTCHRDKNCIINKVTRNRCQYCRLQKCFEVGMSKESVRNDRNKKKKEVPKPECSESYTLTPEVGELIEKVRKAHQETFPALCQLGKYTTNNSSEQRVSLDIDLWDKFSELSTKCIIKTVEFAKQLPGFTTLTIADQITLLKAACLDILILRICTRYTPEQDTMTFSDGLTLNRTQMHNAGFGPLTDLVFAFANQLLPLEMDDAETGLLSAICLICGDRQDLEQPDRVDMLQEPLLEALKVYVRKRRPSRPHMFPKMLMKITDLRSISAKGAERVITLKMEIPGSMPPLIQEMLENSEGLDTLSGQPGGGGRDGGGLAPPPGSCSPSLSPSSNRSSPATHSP
Chain of human Retinoic Acid Receptor gamma (RARg), RARG (gene 5916) (P13631 whole entry, looked up, the tested form may be a part): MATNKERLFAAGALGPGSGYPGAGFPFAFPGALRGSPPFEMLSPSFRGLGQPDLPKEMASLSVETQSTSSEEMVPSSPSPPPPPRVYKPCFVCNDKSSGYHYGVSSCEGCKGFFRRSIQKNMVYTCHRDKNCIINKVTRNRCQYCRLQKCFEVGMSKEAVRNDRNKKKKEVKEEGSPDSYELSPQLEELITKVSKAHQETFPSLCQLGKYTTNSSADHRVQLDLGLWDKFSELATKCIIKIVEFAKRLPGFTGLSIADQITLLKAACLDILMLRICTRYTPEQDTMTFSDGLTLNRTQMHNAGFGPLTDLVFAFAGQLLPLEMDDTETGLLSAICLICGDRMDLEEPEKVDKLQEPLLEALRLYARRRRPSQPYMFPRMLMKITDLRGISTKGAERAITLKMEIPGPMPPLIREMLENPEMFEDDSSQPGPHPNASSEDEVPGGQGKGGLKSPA
Chain of Retinoic acid receptor RXR-alpha (Homo sapiens) (P19793 whole entry, looked up, the tested form may be a part): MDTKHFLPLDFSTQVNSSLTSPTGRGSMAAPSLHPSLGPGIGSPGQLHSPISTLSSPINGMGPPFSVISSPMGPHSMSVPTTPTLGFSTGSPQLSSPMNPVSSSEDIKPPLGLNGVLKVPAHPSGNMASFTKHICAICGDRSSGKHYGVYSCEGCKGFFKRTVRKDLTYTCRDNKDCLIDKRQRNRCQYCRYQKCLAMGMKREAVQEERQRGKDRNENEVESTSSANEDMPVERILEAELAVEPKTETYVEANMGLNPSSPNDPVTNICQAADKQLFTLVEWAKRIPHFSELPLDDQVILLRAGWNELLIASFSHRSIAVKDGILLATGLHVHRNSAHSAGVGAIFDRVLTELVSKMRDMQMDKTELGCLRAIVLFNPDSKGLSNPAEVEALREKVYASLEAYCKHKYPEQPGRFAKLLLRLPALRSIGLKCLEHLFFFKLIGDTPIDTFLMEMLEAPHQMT
Chain of human Peroxisome Proliferator-activated Receptor alpha (PPARa), PPARA (gene 5465) (Q07869 whole entry, looked up, the tested form may be a part): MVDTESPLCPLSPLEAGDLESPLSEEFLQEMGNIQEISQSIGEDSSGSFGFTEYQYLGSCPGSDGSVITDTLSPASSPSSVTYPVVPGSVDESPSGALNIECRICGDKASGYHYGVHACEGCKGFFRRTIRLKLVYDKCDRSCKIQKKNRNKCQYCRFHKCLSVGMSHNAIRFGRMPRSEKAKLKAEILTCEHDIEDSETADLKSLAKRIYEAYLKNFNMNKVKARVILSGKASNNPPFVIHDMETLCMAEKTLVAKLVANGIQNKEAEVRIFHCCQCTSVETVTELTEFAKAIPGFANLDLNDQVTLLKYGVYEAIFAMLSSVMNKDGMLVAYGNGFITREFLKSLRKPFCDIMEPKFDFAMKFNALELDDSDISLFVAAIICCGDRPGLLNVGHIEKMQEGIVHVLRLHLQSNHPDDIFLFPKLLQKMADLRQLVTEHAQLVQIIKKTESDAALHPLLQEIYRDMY
Chain of human RAR-related Orphan Receptor gamma (RORg), RORC (gene 6097) (P51449 whole entry, looked up, the tested form may be a part): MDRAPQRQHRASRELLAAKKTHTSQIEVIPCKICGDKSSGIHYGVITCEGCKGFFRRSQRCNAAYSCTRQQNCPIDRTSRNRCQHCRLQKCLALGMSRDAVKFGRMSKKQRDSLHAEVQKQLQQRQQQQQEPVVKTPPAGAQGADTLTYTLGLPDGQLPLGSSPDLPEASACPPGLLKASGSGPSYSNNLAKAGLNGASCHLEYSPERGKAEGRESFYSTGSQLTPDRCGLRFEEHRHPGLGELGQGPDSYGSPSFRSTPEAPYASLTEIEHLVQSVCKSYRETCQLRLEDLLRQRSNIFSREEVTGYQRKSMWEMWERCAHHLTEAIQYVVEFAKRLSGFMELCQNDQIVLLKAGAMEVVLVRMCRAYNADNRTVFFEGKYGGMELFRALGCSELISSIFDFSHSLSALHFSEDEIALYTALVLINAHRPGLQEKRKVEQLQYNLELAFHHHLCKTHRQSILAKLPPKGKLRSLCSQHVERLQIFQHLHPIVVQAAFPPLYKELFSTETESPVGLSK
Chain of Peroxisome proliferator-activated receptor gamma (Homo sapiens) (P37231 whole entry, looked up, the tested form may be a part): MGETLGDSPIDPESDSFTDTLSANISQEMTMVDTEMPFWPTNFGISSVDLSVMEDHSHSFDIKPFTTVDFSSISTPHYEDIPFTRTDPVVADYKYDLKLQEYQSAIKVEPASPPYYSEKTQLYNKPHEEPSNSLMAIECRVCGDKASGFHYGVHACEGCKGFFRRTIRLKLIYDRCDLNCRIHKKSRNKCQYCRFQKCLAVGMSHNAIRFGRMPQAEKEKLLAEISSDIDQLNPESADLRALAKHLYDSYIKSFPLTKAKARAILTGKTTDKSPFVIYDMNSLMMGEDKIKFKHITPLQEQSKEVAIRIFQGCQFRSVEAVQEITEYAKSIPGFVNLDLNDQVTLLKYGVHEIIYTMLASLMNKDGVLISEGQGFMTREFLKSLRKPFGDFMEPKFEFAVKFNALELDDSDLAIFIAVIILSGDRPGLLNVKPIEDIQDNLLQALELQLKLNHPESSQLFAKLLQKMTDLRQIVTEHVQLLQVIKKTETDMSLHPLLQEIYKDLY
Chain of Cellular tumor antigen p53 (Homo sapiens) (P04637 whole entry, looked up): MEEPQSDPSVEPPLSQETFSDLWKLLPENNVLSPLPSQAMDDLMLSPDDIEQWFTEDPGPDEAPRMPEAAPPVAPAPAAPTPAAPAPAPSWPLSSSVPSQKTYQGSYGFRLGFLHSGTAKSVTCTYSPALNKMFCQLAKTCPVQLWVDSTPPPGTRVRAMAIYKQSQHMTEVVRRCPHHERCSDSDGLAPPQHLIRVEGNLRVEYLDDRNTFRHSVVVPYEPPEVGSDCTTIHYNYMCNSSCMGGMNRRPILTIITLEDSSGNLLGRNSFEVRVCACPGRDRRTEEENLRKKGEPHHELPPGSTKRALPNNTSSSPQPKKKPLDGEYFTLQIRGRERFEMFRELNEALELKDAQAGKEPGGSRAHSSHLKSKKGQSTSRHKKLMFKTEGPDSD
Chain of human RAR-related Orphan Receptor beta (RORb), RORB (gene 6096) (Q92753 whole entry, looked up, the tested form may be a part): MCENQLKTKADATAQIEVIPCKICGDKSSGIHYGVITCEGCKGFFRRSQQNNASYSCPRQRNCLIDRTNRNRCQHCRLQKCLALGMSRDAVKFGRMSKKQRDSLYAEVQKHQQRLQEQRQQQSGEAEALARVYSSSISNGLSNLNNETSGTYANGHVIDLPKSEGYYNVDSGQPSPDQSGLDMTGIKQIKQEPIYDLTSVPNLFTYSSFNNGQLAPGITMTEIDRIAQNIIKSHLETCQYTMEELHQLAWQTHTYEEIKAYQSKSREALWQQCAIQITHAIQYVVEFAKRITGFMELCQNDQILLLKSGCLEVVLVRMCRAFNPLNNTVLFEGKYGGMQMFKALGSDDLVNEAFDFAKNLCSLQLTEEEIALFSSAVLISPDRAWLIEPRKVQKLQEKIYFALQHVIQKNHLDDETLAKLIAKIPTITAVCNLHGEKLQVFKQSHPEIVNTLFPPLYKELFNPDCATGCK

On to `CC(C)CCO`, for which the molecule was classed as inactive in [1], in assay [2], in assay [3], in [4], in assay [5] and in assay [6]. In addition, the result in assay [7], in assay [8], in [9], in assay [10], in assay [11] and in assay [12] was inactive. The outcome in assay [13], in assay [14], in assay [15] and in assay [16] was inactive.

Usually AC50 stands for the concentration at which the activity in the assay is half-maximal. Turning to `CCCCCCCCCCCCc1ccccc1`, the call in [17], in assay [1], in assay [2], in [3], in assay [4] and in assay [5] was inactive. In addition, the result in [6], in assay [9], in assay [13], in assay [15] and in assay [16] was inactive. In addition, in [7], the concentration at half-maximal activity (AC50) was 26.6 µM (active).

On to `CNS(=O)(=O)c1cc(C(=O)N2CCC(CCN3C4CCC3CC(n3c(C)nc5ccccc53)C4)(c3cccc(F)c3)CC2)c(Cl)cc1F` (stereo unspecified), for which the AC50 was 5.18 µM (active) in assay [17]; 2.71 µM (active) in [1]; 6.99 µM (active) in [3]; 16.7 µM (active) in assay [5]; 13.5 µM (active) in assay [6]; 30.9 µM (active) in [7]. Also, in assay [12], the concentration at half-maximal activity (AC50) was 15.4 µM (active). For the same molecule, the molecule was called inactive in assay [2], in assay [4], in [9], in assay [10], in assay [14] and in [15].

Take `CC(C)CCCCCCCOC(=O)CCCCC(=O)OCCCCCCCC(C)C`: the outcome in assay [17], in assay [1], in assay [2], in assay [3], in assay [4] and in [5] was inactive. In addition, the outcome in [6], in assay [7], in assay [9], in assay [10], in assay [12] and in [14] was inactive. In [15], the outcome was inactive. Further, the concentration at half-maximal activity (AC50) in assay [11] was 28.8 µM (active).

Turning to `Clc1nc(Cl)c(Cl)c(Cl)c1Cl`, the outcome in [17], in [2], in [3], in assay [4], in assay [5] and in [7] was inactive. Further, the outcome in [9], in assay [10], in assay [14] and in assay [15] was inactive. Moreover, the half-maximal activity concentration (AC50) was 11.2 µM (active) in assay [1], 16.5 µM (active) in [6] and 3.02 µM (active) in assay [13].

On to `CCOC(=O)c1ccc(C2CCC(NC[C@H](O)COc3ccc(O)c(NS(C)(=O)=O)c3)CC2)cc1` (stereo partly specified), for which the molecule was classed as inactive in assay [1], in [4], in [7], in [9], in [11] and in assay [13]. The call in [14] was inactive. Further, the AC50 in assay [2] is 49.2 µM (active); in assay [3], 50 µM (active); in [5], 31.2 µM (active); in assay [6], 30.5 µM (active); in [8] it was 54.8 µM (active); in assay [10], 52.3 µM (active). For the same molecule, the AC50 in assay [16] was 54.3 µM (active).

As to `O=C(OC[C@H]1O[C@@H](OC(=O)c2cc(O)c(O)c(OC(=O)c3cc(O)c(O)c(O)c3)c2)[C@H](OC(=O)c2cc(O)c(O)c(OC(=O)c3cc(O)c(O)c(O)c3)c2)[C@@H](OC(=O)c2cc(O)c(O)c(OC(=O)c3cc(O)c(O)c(O)c3)c2)[C@@H]1OC(=O)c1cc(O)c(O)c(OC(=O)c2cc(O)c(O)c(O)c2)c1)c1cc(O)c(O)c(OC(=O)c2cc(O)c(O)c(O)c2)c1`, the molecule was classed as inactive in assay [1], in assay [2], in assay [3], in assay [5], in assay [8] and in assay [9]. The call in [10], in assay [11], in [13], in [14], in assay [18] and in assay [15] was inactive. Further, the molecule was called inactive in assay [16]. Further, the AC50 in assay [4] was 7.77 µM (active); in assay [6], 11.2 µM (active); in [7] it was 8.95 µM (active); in [12], 9.47 µM (active).

Take `Cn1cnc([N+](=O)[O-])c1Sc1ncnc2nc[nH]c12`: the half-maximal activity concentration (AC50) was 29.5 µM (active) in assay [1]; 26.4 µM (active) in assay [8]; 6.59 µM (active) and 2.94 µM (active) and 9.77 µM (active) in [12]; 39.9 µM (active) in assay [13]; 26.1 µM (active) in assay [14]. Further, the outcome in [2], in assay [3], in [4], in [5], in [6] and in assay [7] was inactive. For the same molecule, the molecule was classed as inactive in [19], in assay [9], in [10], in assay [11], in assay [18] and in [16].
